Assay results from PubChem BioAssay AID2546 (National Center for Advancing Translational Sciences (NCATS), 2010).
Hit rate of the full screen: of about 310,000 compounds, about 11,000 (3.5%) were called active. Not shown: some 8% with an inconclusive outcome. Calls follow the shape of the dose curve; as a rule, active = well fitted inhibition curve with a large enough effect; inconclusive = small, poorly fitted or top-dose-only effect, or effect the other way; inactive = flat fitted curve, though single readings scatter. What follows is part of a selection rich in actives, with near analogues and random picks from the rest.

Assay: VP16 counterscreen qHTS for inhibitors of ROR gamma transcriptional activity;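 also: Gal4-VP16 expression switched on by copper sulfate through the metallothionein promoter; nearly all actives have a fitted effect of over 50% in size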
Conditions: Drosophila S2 Gal4-VP16 UAS-luciferase, luminescence, 20 h; series mostly up to 53.6 µM; activity, negative = inhibition: at the top concentration
% is scaled to controls: 0 for no effect and ±100 for the full control effect; potency is read from the fitted curve at half-maximal effect.

| Structure (SMILES) | activity, negative = inhibition | Potency |
| --- | --- | --- |
| CCOCCCN(C)C1CCN(C(=O)c2oc3ccccc3c2NC(=O)COc2cccc(C)c2)CC1 | -2.07% (inactive) | – |
| CCOc1ccc(CCNC(=O)Nc2ccccc2)cc1OCC | 6.47% (inactive) | – |
| Nc1nonc1-n1nnc(C(=O)N/N=C/c2cc(Br)ccc2O)c1CSC1=NCCS1 | – | 4.47 µM (active) |
| O=C(Nc1ccccc1C(=O)NCCCn1ccnc1)c1ccc(Cl)cc1Cl | -8.8% (inactive) | – |
| COc1cccc(NC(=O)c2ccccc2N(Cc2ccccc2)S(C)(=O)=O)c1 | -0.142% (inactive) | – |
| O=C(Nc1ccccc1C(=O)NCC1CCCO1)c1ccccc1F (stereo not drawn) | 6.59% (inactive) | – |
| CC(C)(C)n1nnnc1C(c1ccc(F)cc1)N1CCN(Cc2ccc3c(c2)OCO3)CC1 (stereo not drawn) | -2.02% (inactive) | – |
| CN(C)S(=O)(=O)c1cccc(NC(=O)COC(=O)c2cc(=O)[nH]c(=O)[nH]2)c1 | -2.27% (inactive) | – |
| CC1CCCCN1S(=O)(=O)c1ccc(C(=O)Nc2nnc(-c3cccs3)o2)cc1 (stereo not drawn) | – | 0.891 µM (active) |
| CC1CC2=C(CC1/C=N/NC(N)=S)C(C)(C)CCC2 (stereo not drawn) | – | 2.82 µM (active) |
| Cc1ccc(SCc2c(C(=O)N/N=C/c3cccnc3)nnn2-c2nonc2N)cc1 | -7.8% (inactive) | – |
| COc1cc2c(C(=O)O)c(C)n(C)c2c2ccccc12 | -1.23% (inactive) | – |
| CCCCCNC(=O)Cc1ccc(OC)cc1 | 13.1% (inactive) | – |
| c1coc(CNc2ncnc3ccccc23)c1 | – | 10 µM (active) |
| CCn1nc(NC(=O)c2ccco2)c2cc3ccc(C)cc3nc21 | -2.31% (inactive) | – |
| CCN(CC(=O)NCCCN1CCOCC1)S(=O)(=O)c1cc(Cl)ccc1Cl | 8.86% (inactive) | – |
| COc1ccc(-c2nnc(NC(=O)CS(=O)(=O)c3ccc(Cl)cc3)o2)c(OC)c1 | -16.2% (inactive) | – |
| CC(C)[C@H](NC(=O)N1CCn2c1nc1ccccc12)C(=O)NCc1ccc2c(c1)OCO2 | 2.6% (inactive) | – |
| Cc1c(Cl)c([N+](=O)[O-])nn1Cc1ccc(C(=O)N/N=C\c2cc(Cl)ccc2O)o1 | – | 11.2 µM (active) |
| CCc1ccc(N2CC(C(=O)N3CCCCCC3)CC2=O)cc1 (stereo not drawn) | 13.1% (inactive) | – |
| CN(C)/C=C1\C=C(c2ccccc2)OC1=O | – | 35.5 µM (active) |
| C/C(=N\c1nc2ccccc2n1C)c1cc(Cl)ccc1O | -2.88% (inactive) | – |
| O=C1c2cccc3cc(Br)cc(c23)C(=O)N1Nc1ccccc1 | -18.6% (inactive) | – |

| Structure (SMILES) | activity, negative = inhibition | Potency |
| --- | --- | --- |
| O=c1[nH]cnc2c1c(-c1ccccc1)cn2-c1ccc(F)cc1 | -8.72% (inactive) | – |
| COc1cc2c(cc1OC)C(c1ccccc1Br)NC(=O)C2 (stereo not drawn) | -3.64% (inactive) | – |
| COC(=O)c1ccc2c(=O)n(CCN3CCOCC3)c(SCC(=O)Nc3cccc(OC)c3)nc2c1 | 8.75% (inactive) | – |
| O=C(Nc1ccccc1)c1ccco1 | 6.47% (inactive) | – |
| COc1ccc(/C=N/NC(=O)Nc2ccc3nsnc3c2)c(OC)c1 | -18.8% (inactive) | – |
| O=C(O)COc1ccc(/C=N/O)cc1Br | -6.64% (inactive) | – |
| COc1ccccc1OCC(=O)Nc1c2c(nn1-c1ccc(F)cc1)CS(=O)(=O)C2 | -19.6% (inactive) | – |
| N#Cc1cccc(NC(=O)COC(=O)c2ccccc2C(=O)c2ccc(Cl)c([N+](=O)[O-])c2)c1 | – | 7.08 µM (active) |
| COc1ccc(C(=O)NNC(=S)NC(=O)c2ccccc2[N+](=O)[O-])cc1 | -2.15% (inactive) | – |
| CC(=O)N1c2ccc(S(=O)(=O)N3CCC(C(=O)N4CCN(c5ccccc5)CC4)CC3)cc2CC1C (stereo not drawn) | 4.75% (inactive) | – |
| COc1cc([C@H](Cc2ccccc2)NC(C)=O)oc(=O)c1 | – | 11.2 µM (active) |
| CCn1c(=O)cc(O)c2ccccc21 | -4.77% (inactive) | – |
| CCOC(=O)N1CCN(C(=O)c2ccc3c(=O)n(CCc4ccc(OC)c(OC)c4)c(=O)[nH]c3c2)CC1 | -1.34% (inactive) | – |
| COc1cc(/C=N/O)cc(Br)c1OS(=O)(=O)c1ccc(C)cc1 | – | 11.2 µM (active) |
| Cc1cc(/C=N/Nc2ccc([N+](=O)[O-])cn2)c(C)n1-c1cccc(C(=O)O)c1 | 15.8% (inactive) | – |
| CN(C)c1ccc(-n2cccc2/C=C2/SC(=Nc3ccc(F)cc3)NC2=O)cc1 | 5.37% (inactive) | – |
| CC(C)Cc1nnc(NC(=O)CN2C(=O)NC3(CCCCC3)C2=O)s1 | -2.73% (inactive) | – |
| COc1cccc(C(=O)NNC(=O)c2cccc(F)c2)c1 | 16.3% (inactive) | – |
| O=C(Nc1cccc(S(=O)(=O)N2CCCCC2)c1)c1ccc2c(c1)OCO2 | -9.48% (inactive) | – |
| COc1ccc(CN(C)C(=O)Cc2ccsc2)c(OC)c1OC | -2.7% (inactive) | – |
| COc1cc2cc(C(=O)N/N=C/c3cccc(OC)c3OC)[nH]c2cc1OC | 6.33% (inactive) | – |
| O=C(O)c1cccc(NC(=O)c2cc(-c3cccc(Cl)c3)nc3ccccc23)c1 | -19.7% (inactive) | – |
| COc1cc(CNCc2ccc3c(c2)OCO3)c([N+](=O)[O-])cc1OC | 11.9% (inactive) | – |

| Structure (SMILES) | activity, negative = inhibition | Potency |
| --- | --- | --- |
| OC(COc1ccc(F)cc1Cl)CN1CCc2ccccc2C1 (stereo not drawn) | -8.96% (inactive) | – |
| CCOC(=O)c1ccc(NC(=O)Cc2cccs2)cc1 | 3.14% (inactive) | – |
| COc1ccc(S(=O)(=O)Nc2cccnc2)c(Cl)c1Cl | -4.29% (inactive) | – |
| CCOC(=O)C1=C(O)CSC1=Nc1cccc(Cl)c1 | 0.63% (inactive) | – |
| O=C1C2C(c3ccccc3)CC=CC2C(c2ccoc2)N1Cc1ccccc1 (stereo not drawn) | -2.18% (inactive) | – |
| COc1cc(C(=O)NCC2(c3ccccc3)CCCC2)ccc1OC(C)C | 4.67% (inactive) | – |
| COc1cccc(CNS(=O)(=O)c2ccc3c(c2)CC(C)N3C(C)=O)c1 (stereo not drawn) | -3.21% (inactive) | – |
| N#CC(C#N)=CN=c1ccn(Cc2ccc(Cl)cc2Cl)cc1 | -4.82% (inactive) | – |
| CC(C)=CCN1CCN(Cc2cc3ccccc3[nH]2)CC1CCO (stereo not drawn) | 23.2% (inactive) | – |
| CC(C)CC(=O)Nc1ccc(Cc2ccncc2)cc1 | 2.31% (inactive) | – |
| N#CCC(=O)NC1CCC(CC2CCC(NC(=O)CC#N)CC2)CC1 (stereo not drawn) | -5.43% (inactive) | – |
| CS(=O)(=O)N1CCc2cc(C(=O)Nc3ccccc3Br)ccc21 | 24.9% (inactive) | – |
| COc1ccc(CCn2c(=N)c(C(=O)NCc3ccco3)cc3c(=O)n4cccc(C)c4nc32)cc1 | 5.42% (inactive) | – |
| CSc1ncc(Cl)c(C(=O)Nc2cc(C)ccc2C)n1 | 2.76% (inactive) | – |
| S=C(NCCCc1ccccc1)Nc1ccc(Br)cc1 | – | 10 µM (active) |
| COc1ccc(NC(=O)CCN2C(=O)/C(=C/c3ccc4c(c3)OCO4)SC2=S)cc1 | -2.97% (inactive) | – |
| COc1ccc(OCC(=O)Nc2ccc(N3CCC(C)CC3)cc2)cc1 | -2.59% (inactive) | – |
| COc1cccc(N2CCN(c3ccc4nnc(CCC(=O)N5CCN(C)CC5)n4n3)CC2)c1 | -6.09% (inactive) | – |
| CCOc1nc(-c2ccc(OC)cc2)ccc1-c1noc(-c2cc(OC)c(OC)c(OC)c2)n1 | -19.4% (inactive) | – |
| c1ccc(CSCCc2ccncc2)cc1 | 2.21% (inactive) | – |
| CCN(CC)CCCNC(=O)COc1ccc2oc3c(c2c1)CCCC3 | 3.68% (inactive) | – |
| O=C(CCCn1c(=O)[nH]c2cc(Cl)ccc2c1=O)NCCN1CCN(c2ccccc2)CC1 | -16.5% (inactive) | – |
